Experimental data from PubChem BioAssay (NCI).
About 83,000 compounds went through this panel and 20% of them were active in at least one assay; those are over-represented in the sample as a whole.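 Note: values are percent growth. 100 is the growth of untreated cells, values between 100 and 0 indicate rising inhibition; between -100 and 0 indicates cell death.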 Activity calls are given as the source filed them. Rule for the calls: active = growth percent below 10; inactive = the rest.

How the values were obtained:
Test in all cases: NCI-60 one-dose screen, 48 h (100 = growth as untreated, 0 = no growth, -100 = all killed)
Settings in all cases: 10 µM unless noted
[1] = test system: DU-145 prostate
[2] = test system: K-562 leukemia
[3] = test system: MALME-3M melanoma
[4] = test system: MDA-MB-231 breast
[5] = test system: RXF 393 renal
[6] = test system: SF-268 CNS
[7] = test system: SF-295 CNS
[8] = test system: SF-539 CNS
[9] = test system: UACC-257 melanoma
[10] = test system: M14 melanoma
[11] = test system: HCT-15 colon
[12] = test system: HT29 colon
[13] = test system: SNB-75 CNS
[14] = test system: SNB-19 CNS
[15] = test system: U251 CNS
[16] = test system: PC-3 prostate
[17] = test system: SK-MEL-5 melanoma
[18] = test system: UACC-62 melanoma
[19] = test system: LOX IMVI melanoma
[20] = test system: SK-MEL-28 melanoma

Measured: growth

COc1ccc(C(=O)c2nccc3cc(OC)c(OC)cc23)cc1OC
inactive: [1] 104% | [2] 103% | [3] 103% | [4] 85% | [5] 99.4% | [6] 89.3% | [7] 92.6% | [8] 94.3% | [10] 89.3% | [11] 96.7% | [12] 113% | [13] 89.5% | [14] 94.9% | [15] 98.6% | [16] 95.9% | [17] 99.6% | [18] 96.4% | [19] 93.3% | [20] 90.7%
active: [9] -11.2%

N/C(=N\c1nc2ccccc2[nH]1)NC(=O)Cc1cccc2ccccc12
active: [9] 6.29%
inactive: [1] 92.8% | [2] 107% | [3] 68.3% | [4] 84.6% | [5] 92% | [6] 86.5% | [7] 98.7% | [8] 91.3% | [10] 107% | [11] 71.7% | [12] 83.5% | [13] 87.5% | [14] 87.6% | [15] 80.6% | [16] 80% | [17] 82.2% | [18] 81.8% | [19] 81.4% | [20] 86.9%

Nn1c(Nc2ccc(S(=O)(=O)Nc3ncccn3)cc2)nnc(/C=C/c2c(O)ccc3ccccc23)c1=O
inactive: [1] 99.7% | [2] 85.2% | [3] 94.2% | [4] 71.4% | [5] 106% | [6] 84.7% | [7] 100% | [8] 102% | [9] 94.4% | [10] 97.5% | [11] 91.3% | [12] 105% | [13] 92.2% | [14] 96.8% | [15] 85.8% | [16] 75.4% | [17] 88.2% | [18] 84.3% | [19] 84.3% | [20] 112%

COc1ccc2nc3c(cc2c1)C(=O)CC(C(F)(F)F)C3 (stereo not given)
inactive: [2] 16.7% | [3] 49.6% | [4] 60% | [6] 57.4% | [7] 45.3% | [8] 22.6% | [9] 82% | [11] 37.8% | [12] 10.9% | [14] 50.3% | [15] 84.7% | [16] 33% | [17] 31.4% | [18] 39.8% | [19] 43.8% | [20] 61.1%
active: [1] 4.31% | [5] -1.91% | [10] 8.65% | [13] 7.87%

Cc1ccc2c(c1)/C(=N\N=C/c1cn(C(C)C)c3ccccc13)C(=O)N2
inactive: [1] 72.2% | [2] 22.1% | [3] 16.2% | [4] 50.5% | [5] 22.5% | [6] 66.4% | [7] 68.2% | [8] 58.6% | [9] 59.5% | [10] 54% | [11] 28.6% | [12] 11.3% | [13] 67.3% | [14] 76.5% | [15] 63.6% | [16] 34.7% | [17] 66% | [18] 50.1% | [19] 20% | [20] 73.4%

O=C(CSc1nc2ccc([N+](=O)[O-])cc2[nH]1)Nc1cccc(Cl)c1
inactive: [1] 36.3% | [2] 16.4% | [4] 41.1% | [5] 44.5% | [6] 24.3% | [7] 21.7% | [8] 45.2% | [9] 15% | [10] 29.4% | [11] 23.3% | [12] 21.1% | [13] 23.9% | [14] 17.6% | [15] 13.6% | [16] 11.7% | [19] 27.7% | [20] 28.9%
active: [3] 2.51% | [17] 0.349% | [18] 8.24%

COc1ccccc1S(=O)Nc1ccccc1 (stereo not given)
inactive: [1] 116% | [2] 104% | [3] 86.2% | [4] 92.5% | [5] 100% | [6] 100% | [7] 98.5% | [8] 109% | [9] 78.4% | [10] 111% | [11] 102% | [12] 91.4% | [13] 87.4% | [14] 99.5% | [15] 91% | [16] 87.2% | [17] 96.8% | [18] 94.1% | [19] 99.4% | [20] 114%

O=C(N/N=C1\c2ccccc2-c2cccc(C(=O)O)c21)c1ccc(O)cc1
inactive: [1] 101% | [2] 105% | [3] 88.2% | [4] 92.2% | [5] 97.6% | [6] 96.6% | [7] 102% | [8] 97.7% | [9] 99.5% | [10] 98% | [11] 107% | [12] 98.3% | [13] 74% | [14] 96.3% | [15] 101% | [16] 92.1% | [17] 99.1% | [18] 93.8% | [19] 98.9% | [20] 102%
